According to ChEMBL document CHEMBL3988442, “University of Dundee, Small-Polar-MMV Screening Library” (2021):
Among all 66,000 compounds or so, about 960 (1.5%) showed an effect of 50% or more. What follows is part of a selection rich in strong results, with near analogues and random picks from the rest.

System: Trypanosoma brucei
Assay: Trypanosoma brucei 72 hour study
Assay type: functional, organism-based
Parameters: scale not given: in the data most compounds retested in dose-response had high values

SMILES	Percent Effect (30.3 µM, […]) [%]	Percent Effect (30 µM, 30.03 µM) [%]
COc1cc(-c2nc3c([nH]2)CCCNC3=O)ccc1O		4.773
CCNc1ccnc(N2Cc3cnc(CC(C)C)nc3C2)n1		7.855
Cc1ccc(N2CCC3(CCN(C(=O)c4ccsc4)CC3)CC2)nn1		20.14
COc1ccccc1CC1CCCN(CCN2CCOC2=O)C1 (centres undefined)	99.68	
Oc1cccc(CNCc2ccc(-n3cncn3)nc2)c1	-113.8	
CC(C)(C)NC(=O)CN1CCNCC1.Cl.Cl		-49.47
CC(C)(C)c1cc(CN2C[C@H]3CC[C@@H]2CN(Cc2cscn2)C3)n[nH]1		14.03
CN1CC[C@]2(CN(CC3CCOCC3)C[C@H]2c2ccccc2)C1=O.O=C(O)C(F)(F)F	-1.885	
CC(C)c1ncc(-c2cc(C3CCC3)nc(N)c2C#N)cn1		17.32
Cc1cnn(CCNCc2nc(Cc3ccccc3)no2)c1		-8.184
CCN1CCN2CCCN(S(=O)(=O)c3ccc(S(C)(=O)=O)cc3)C2C1=O (centres undefined)	30.28	
O=C(O)C1CCCN1c1nc(-c2ccc(Cl)cc2)cc(C(F)(F)F)n1 (centres undefined)		-38.97
CCS(=O)(=O)c1ccccc1N1CCC(NC(C)=O)CC1		4.915
CC(=O)NCc1nc(CCOc2ccc(Cl)cc2)no1		-81.13
Fc1cnc(N2CCCC3(COCCN(c4nccs4)C3)C2)nc1.O=C(O)C(F)(F)F.O=C(O)C(F)(F)F (centres undefined)		60.81
O=C(COCc1ccccc1Cl)N1CCN(c2ccc(Br)cn2)CC1	6.228	
Cc1ccc(C(=O)N2C[C@H]3CCC[C@@]3(COc3ccccn3)C2)nc1.O=C(O)C(F)(F)F.O=C(O)C(F)(F)F		43.42
O=C(O)C(F)(F)F.O=C([C@@H]1CC[C@@H]2[C@@H](CCN2c2ccncn2)O1)N1CCCCO1	-55.7	
CCCN1CCC(NC(=O)c2ccc(F)cc2I)CC1		80.53
CC(C)c1cc(=O)[nH]c(-n2nc(C3CC3)cc2N)n1		99.41
CO[C@H]1C[C@@H]2CN(C(=O)Cc3ccc(C)s3)C[C@@H]2C1	15.04	
O=C(C1CCCC1)N1CCC(c2ccnc(Nc3cnccn3)n2)C1 (centres undefined)	9.82	

SMILES	Percent Effect (30.3 µM, […]) [%]	Percent Effect (30 µM, 30.03 µM) [%]
CC1c2ncc(Cn3cccn3)n2CCN1Cc1ccc(F)cc1.O=C(O)C(F)(F)F (centres undefined)	6.386	
O=C(C[C@@H]1COC[C@H]2CN(C(=O)c3cccnc3)C[C@@H]12)N1CCCC1.O=C(O)C(F)(F)F		-25.13
CN(C)S(=O)(=O)N1CCC(c2n[nH]cc2-c2ccnc(N)c2)C1 (centres undefined)	-8.179	
Cc1cc(COC(=O)[C@@H]2Cc3ccccc3CN2S(C)(=O)=O)no1		77.9
O=C(c1nc(-c2ccc3cc[nH]c3c2)no1)N1CCCC1		53.89
O=C(O)C(F)(F)F.O=C(c1cnccn1)N1CCCC2(CCN(Cc3ccsc3)CC2)C1	-8.407	
COCC1c2c(cnn2CC2CC2)CCN1Cc1cccs1.O=C(O)C(F)(F)F.O=C(O)C(F)(F)F (centres undefined)		-88.48
CCn1nc(C)c2nc(C(C)C)nc(NCC(=O)N3CCOCC3)c21	-23.63	
CN(C)C[C@@H]1C[C@@H]2CN(Cc3nccn3C)CC[C@@H]2N1CC1CC1	-12.03	
Fc1ccc(CNCc2nnc3n2CC(C(F)(F)F)CC3)cc1 (centres undefined)		-35.58
CC[C@@H]1N(Cc2ccc(F)cc2)CCC[C@]12CCC(=O)N2CCOC.O=C(O)C(F)(F)F	-80.81	
CC1(C)CC(N(Cc2cccnc2)Cc2cccc(F)c2)CC(C)(C)N1.O=C(O)CC(O)(CC(=O)O)C(=O)O	92.81	
COc1ncc(-c2cc(-c3ccn(C)c3)nc(N)c2C#N)cn1		-14.16
Oc1cc(CNCCCN2CCCC2)nc2ccc(F)cc12		-52.8
CC(=O)N1CCN(C(=O)c2cnc(OC(C)C)c(Cl)c2)CC1	-3.997	
COc1cccc(Cn2c(C3CCNCC3)cc3cccnc32)c1.Cl	94.63	
O=C(O)C(F)(F)F.O=C1C[C@H]2[C@@H](CCN2C(=O)Cc2cccs2)N1Cc1ccncc1	-0.2658	
COc1ccccc1CNc1ncc(-c2cc(C)no2)c(C(C)C)n1	-4.15	
CC(Nc1ccc(C#N)cc1F)c1cccc(S(N)(=O)=O)c1 (centres undefined)		35.16
CCCN1CCC(NC(=O)Nc2ccc(OC)c(OC)c2)CC1	-0.7678	
O=C1NCC2(CCCN(Cc3ccccc3F)C2)Oc2ccccc21 (centres undefined)	-8.26	
O=C(O)c1cc(/C=C/c2ccc3ccccc3c2)ncn1		17.56
